# According to article PMC5540273 (PLoS ONE, 2017):
# Legend:
# PIK4CB = test system: T1, PIK4CB
# T1 construct: gene PI4KB
# PKAC-alpha = test system: T2, PKAC-alpha
# T2 construct: gene PRKACA
# PKAC-beta = test system: T3, PKAC-beta
# T3 construct: gene PRKACB
# 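Also: kd values determined as follow-up on hits from a single-replicate KINOMEscan panel screen.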
smiles,measurement,setting,value
CSc1nn2c(=O)cc(N3CCOCC3)nc2n1Cc1cccc(Cl)c1Cl [GSK2347225],Kd,PIK3CD,0.24 µM
CC(C)(C)c1ccc(-n2cnc3c(N)ncnc32)cc1 [SKF-97263],Kd,PIK3CG,2.4 µM
O=C(Nc1ccccc1F)NC1CCN(c2ccnc(Nc3ccc(F)cc3)n2)C1 (stereo not drawn) [GSK1379722],Kd,PIK4CB,> 10 µM
O=C(c1ccc(-c2cc(-c3c[nH]nc3-c3ccccn3)ccn2)cc1)N1CCCC1 [GW792479],Kd,PIM1,> 10 µM
CNc1nccc(-c2c(-c3ccc(F)cc3)ncn2CCCN2CCOCC2)n1 [SB-222516],Kd,PIM3,> 10 µM
Nc1nc(-c2ccccn2)c(-c2ccnc3ccccc23)s1 [GW548057],Kd,PIP5K1C,> 10 µM
COc1cc2c(Nc3cccc(NC(=O)c4ccccc4)c3)ncnc2cc1OCCCN1CCOCC1 [GSK223810],Kd,PKAC-alpha,> 10 µM
C[C@@H]1CCN(C(=O)CO)C[C@@H]1N(C)c1ncnc2[nH]ccc12,Kd,PKAC-beta,> 10 µM
same,Kd,PKMYT1,> 10 µM
